Screens: PubChem BioAssay, National Center for Advancing Translational Sciences (NCATS)
Compounds with a hit are over-represented: about 8% of the library has one in this group of screens.
SW480 rereplic – A quantitative high throughput screen for small molecules that induce DNA re-replication in SW480 colon adenocarcinoma cells; SW480 DNA re-replication, Hoechst DNA content imaging, 48 h; Potency, µM (top dose mostly 46.1 µM), for the others: top-dose re-replication activation, usual class: activators; hit rate 1.8% among 340,000; AID 624297, 2012; also: % of control where 0% means no effect; nearly all actives have a fitted effect of over 55% in size
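Compounds, transferred as 23 nL by pin tool, were incubated with cells for 48 hr; DNA content per nucleus was then quantified by Hoechst staining and fluorescence plate imaging.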
MCF10A rereplic – A quantitative high throughput screen for small molecules that induce DNA re-replication in MCF 10a normal breast cells; Potency, µM (highest dose often 46.1 µM), for inactives: at the highest dose activity, positive = re-replication, most hits filed as activators; hit rate 2.9% among 350,000; MCF 10A DNA re-replication, Hoechst nuclear intensity, 48 h; also: % of control where 0% means no effect; nearly all actives have a fitted effect of over 50% in size
KB-3-1 cytotox – qHTS assay for MDR1-selective chemotherapeutics: Primary screen using the parental adenocarcinoma cell KB-3-1 | KB-3-1 viability, CellTiter-Glo ATP luminescence, 72 h | Potency, µM (series often up to 46.1 µM), usual class: cytotoxic | hit rate 1.4% among 400,000 | AID 1347075, 2019; also: % is scaled to controls: 0 for no effect and ±100 for the full control effect; nearly all actives have a fitted effect of over 60% in size
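Here the drug-naive KB-3-1 line serves as comparator for MDR sub-line selectivity; cells received compound titrations, 72 h at 37 °C, then CellTiter-Glo readout.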
KB-V1 cytotox – qHTS assay for MDR1-selective chemotherapeutics: Primary screen using the drug-selected MDR subline cells KB-V1; KB-V1 MDR cells viability, CellTiter-Glo, 72 h; Potency, µM (titrated, usually from 46.1 µM), most hits filed as cytotoxic; hit rate 3.4% among 400,000; AID 1347076, 2019; also: % is scaled to controls: 0 for no effect and ±100 for the full control effect; nearly all actives have a fitted effect of over 60% in size
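Cells of the MDR subline KB-V1 are plated, dosed with compound at multiple concentrations, and incubated 72 h at 37 degrees C; CellTiter-Glo is then added and luminescence read after 10 min.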
HT1080 IDH1KD tx – qHTS for induction of synthetic lethality in tumor cells producing 2HG: qHTS for the HT-1080-IDH1KD cell line; hit rate 2% among 360,000; AID 686971, 2013; Potency, µM (titrated, usually from 46.1 µM), inactives show at the highest dose activity, negative = toxicity, actives largely listed as cytotoxic; HT-1080 IDH1 knockdown viability, ATP luminescence, 48 h;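 also: 0% = DMSO wells and -100% = cell-free medium wells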
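CellTiter-Glo luminescence after 48 h compound exposure at 37 degrees C of IDH1-knockdown HT-1080 cells in 5% FBS RPMI. %Activity scaled between DMSO wells and cell-free media wells, with curves fitted and assigned curve classes.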
HT1080-NT tox – qHTS for induction of synthetic lethality in tumor cells producing 2HG: qHTS for the HT-1080-NT fibrosarcoma cell line. Potency, µM (highest dose often 46.1 µM), inactives show top-dose activity, negative = less viability, usual class: cytotoxic. AID 686970, 2013. HT-1080-NT fibrosarcoma viability, CellTiter-Glo ATP luminescence, 48 h. hit rate 1.6% among 360,000;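 also: NT is the 2HG producing partner of a matched IDH1 knockdown line; 0% = DMSO-treated cells and -100% = media-only wells without cells; nearly all actives have a fitted effect of over 55% in size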
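Fibrosarcoma NT cells, 750 per well in 5% FBS RPMI, were exposed to compound for 48 hours. Viability: CellTiter-Glo luminescence.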
Active calls of the source: *; i = inactive; ? = inconclusive; . = no result given; ! = a repeat was not active; [ ] = dose if it differs, or a comment. Calls follow the shape of the dose curve; as a rule, active = well fitted curve in the direction sought with a large enough effect; inconclusive = small, poorly fitted or top-dose-only effect, or another doubt; inactive = no such curve, though single readings can be large; an effect the other way counts as inactive or inconclusive. Potency is read from the fitted curve at half-maximal effect.

SMILES | SW480 rereplic | MCF10A rereplic | KB-3-1 cytotox | KB-V1 cytotox | HT1080 IDH1KD tx | HT1080-NT tox
Cc1cccc(C)c1NC(=O)Nc1nc(CN(C)C)cs1 | . | . | i | i | 16% | ?
CCCCNC(=O)C[C@@H]1C[C@@]2(C(=O)OCC)CCCC=C2N(Cc2ccc(Cl)cc2Cl)C1=O | . | . | ? | 9.2µM* | -29% | ?
O=[N+]([O-])c1cccnc1NCCNc1ncc(C(F)(F)F)cc1Cl | 1% | ? | ? | i | -16% | -13%
CCc1nnc(N/N=C\c2ccc(OC(C)=O)c(OC)c2)n1N | ? | 23µM* | i | i | 18µM* | ?
CC1CN(CC(O)COC(c2ccc(Cl)cc2)c2ccc(Cl)cc2)CC(C)O1 (stereo not given) | -7% | 7.3µM* | ? | ? | ? | ?
Cn1c2ccccc2c2ncn(CCCN3CCOCC3)c(=O)c21 | 7% | -1% | i | i | -7% | -20%
Cc1cccc(CN2CCCC(C(=O)Nc3ccc(-c4cscn4)cc3)C2)c1 (stereo not given) | ? | 5% | 16µM* | ? | ? | ?
COc1ccc(-c2cc(CNc3nc(NC(C)C)nc4cc(-c5ccccc5)sc34)on2)cc1 | . | . | ? | 21µM* | 12µM* | 10µM*
COc1ccccc1NC(=O)c1cc2n(n1)C(C(F)(F)F)CC(c1ccc3c(c1)OCO3)N2 (stereo not given) | -2% | ? | i | i | -12% | -12%
CCOc1ccc(NS(=O)(=O)c2ccc(C(=O)NCC(c3ccco3)N3CCCC3)cc2)cc1 (stereo not given) | -1% | 11% | i | i | -3% | -12%
O=C(/C=C/c1cn(CC(O)CN2CCCCCC2)c2ccccc12)c1cccs1 (stereo not given) | 18µM* | 15µM* | ? | ? | 21µM* | 18µM*
COc1ccc(C(=O)C=Cc2ccc3c(c2)OCO3)cc1OC | . | . | ? | ? | -14% | -15%
C#C[C@]1(O)CC[C@H]2[C@@H]3CCC4=CC(=O)CC[C@@H]4[C@H]3CC[C@@]21C | -45% | -24% | ? | 2.3µM* | -12% | 0%
C=CCOc1ccc(C2CC(C)=NN2c2ccccc2)cc1 (stereo not given) | ? | 21µM* | i | ? | 13% | 13%
CN(C)CCCNc1cc(Cl)c(S(=O)(=O)N2CCCCC2)cc1C(=O)O | -3% | 2.6µM* | i | i | -3% | 5%
COc1ccc(CCNC(=O)c2cc(C(=O)c3cc(Cl)ccc3O)cn(CCc3ccc(OC)cc3)c2=O)cc1 | ? | -51% | i | 2.6µM* | 0% | -11%
COc1ccc(-c2cnnc(N/N=C/c3ccc(O)c(OC)c3)n2)cc1 | 16µM* | 15µM* | 4.1µM* | 5.8µM* | 5.2µM* | ?
COc1ccc(/C=N/Nc2ccc([N+](=O)[O-])cc2)cc1O | 16µM* | 12µM* | ? | ? | ? | -27%
CCCCNS(=O)(=O)c1ccc2nc(SCC(=O)Nc3sccc3C#N)[nH]c2c1 | 7% | ? | ? | i | 21µM* | ?
CN(Cc1ccccc1O)CC1CCCN(CCc2ccc(Cl)cc2)C1 (stereo not given) | 1% | ? | i | ? | ? | ?
CCc1ccc2nc(Nc3nc(COC)cc(=O)[nH]3)nc(C)c2c1 | 0% | 13% | i | 21µM* | 17% | 4%
Cn1c(Cc2ccccc2)nnc1SCC(=O)c1ccc(Br)s1 | -4% | -1% | ? | 13µM* | 3% | 2%
CCOc1ccc(NC(=O)c2sc3nc(N4CCOCC4)c4c(c3c2N)CCCC4)cc1 | 2.9µM* | 23µM* | i | i | 13% | 7%
COC(=O)C1=C(C)NC(=S)NC1c1ccc(-c2ccccc2C(=O)OC)o1 (stereo not given) | 7% | ? | i | ? | -10% | -3%
CC1=CC(C)(C)NC(=S)N1c1ccc(C)cc1 | 9% | -4% | i | i | 11µM* | ?
SMILES | SW480 rereplic | MCF10A rereplic | KB-3-1 cytotox | KB-V1 cytotox | HT1080 IDH1KD tx | HT1080-NT tox
CCc1nc2ccc(C(=O)NCCc3ccc(OC)c(OC)c3)cc2nc1CC | 2% | 9% | i | i | -2% | -2%
Cc1ccc(C(O)c2nccn2C)o1 (stereo not given) | 10% | 5.8µM* | i | i | -6% | -2%
Cc1cccc(C(=O)Nc2ccccc2SCC(=O)Nc2ccc(C)c(Cl)c2)c1 | ? | ? | 12µM* | ? | ? | -20%
CCOC(=O)CC(c1ccc(N)cc1)n1c(C)ccc1C (stereo not given) | 15%[1.84 µM] | 7% | i | i | -6% | -2%
COc1ccc(CN(C)CCCn2cnc3c(SC)ncnc32)cc1OC | . | . | i | ? | 2% | 5%
CC(=O)C(C(c1ccccc1)c1c[nH]c2ccccc12)[N+](=O)[O-] (stereo not given) | ? | ? | 7.3µM* | ? | 23µM* | ?
CCOC(=O)c1sc(NC(=O)CSc2nc(C)cc(C)c2C#N)c(C#N)c1C | -3% | 2µM* | i | i | 10% | 7%
CC1(C)Cc2c(sc(NC(=O)Cc3ccccc3)c2C#N)C(C)(C)N1 | . | . | i | i | -16% | -16%
Cc1ccc(NC(=O)CN(CCc2ccccc2)S(=O)(=O)c2ccccc2)c(C)c1 | . | . | i | i | . | .
Cc1ccc2nc(N(CCCN(C)C)C(=O)CS(=O)(=O)c3ccccc3)sc2c1 | -6% | 2% | i | i | -5% | -8%
O=C(c1nn2c(C(F)(F)F)cc(-c3ccco3)nc2c1Br)N1CCCc2ccccc21 | ? | 9.2µM* | ? | 23µM* | 10µM* | 23µM*
Cc1ccc(C(=O)Cc2ccccc2)c(O)c1 | -8% | -31% | i | i | 12% | 14%
CN(C(=O)C1CC1)C1CCS(=O)(=O)C1 (stereo not given) | -18% | -12% | i | i | -17% | 2%
CCOc1ccc(NC(=O)c2ccccn2)cc1 | -2% | 21% | ? | 21µM* | ? | ?
O=C(Nc1ccc(-c2ccccc2)cc1)Nc1nnc(-c2ccncc2)s1 | . | . | ? | i | . | .
Cc1cccc(/C=N/NC(=O)c2cc(Br)ccc2OCc2ccccc2)n1 | ? | ? | i | i | 18µM* | ?
COc1ccc(-c2c(C)nc(N)nc2-c2ccc(OC)cc2O)cc1 | ? | 3% | i | i | -12% | -5%
O=C(Nc1ccc(S(=O)(=O)N2CCOCC2)cc1)c1cc(-c2cc(Cl)ccc2O)n[nH]1 | ? | ? | 12µM* | ? | 16µM* | ?
COc1ccc(OC)c(NC(=O)C(Cc2ccccc2)NS(=O)(=O)c2ccc3c(c2)CCC(=O)N3)c1 (stereo not given) | . | . | i | ? | . | .
CCOc1ccc(S(=O)(=O)NCCC(=O)N2CCN(Cc3ccccc3)CC2)cc1 | 0% | 10% | i | ? | -12% | 4%
O=C(Nc1nc2ccccc2[nH]1)c1cccc(F)c1 | 21µM* | ? | i | i | ? | -28%
